Experiments:
Assay in all cases: PBM binding z-score (relative to random genomic background probes); higher = stronger binding; sequences stand for … in GC…GCGATTGACAGCGTAGAATGAAGG
[1] = tested on: FXR:RXRa (NR concentration 270 nM, RXRa partner concentration 90 nM)
Summary of the method: (§1)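 Binding z-scores take random background probes as their reference. They come from custom Agilent 4×180K protein-binding microarrays incubated 1 h with ligand-free nuclear receptor dimers, with antibodies against each partner (one per run) detecting binding. Scanned fluorescence was regression-normalized.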

[2] = tested on: LXRa:RXRa (NR concentration 270 nM, RXRa partner concentration 90 nM)
Summary of the method: as §1

[3] = tested on: LXRa homodimer (NR concentration 270 nM)
Summary of the method: as §1

[4] = tested on: LXRb:RXRa (NR concentration 270 nM, RXRa partner concentration 90 nM)
Summary of the method: as §1

[5] = tested on: LXRb homodimer (NR concentration 270 nM)
Summary of the method: as §1

[6] = tested on: PPARa:RXRa (NR concentration 270 nM, RXRa partner concentration 90 nM)
Summary of the method: as §1

[7] = tested on: PPARg:RXRa (NR concentration 180 nM, RXRa partner concentration 90 nM)
Summary of the method: as §1

[8] = tested on: PPARg:RXRa 270nM:90nM, anti-RXR (NR concentration 270 nM, RXRa partner concentration 90 nM)
Summary of the method: as §1

[9] = tested on: PPARg:RXRa 30nM:10nM, anti-RXR (NR concentration 30 nM, RXRa partner concentration 10 nM)
Summary of the method: as §1

[10] = tested on: PPARg:RXRa 90nM:30nM, anti-RXR (NR concentration 90 nM, RXRa partner concentration 30 nM)
Summary of the method: as §1

| Sequence | PBM binding z-score [1] | PBM binding z-score [2] | PBM binding z-score [3] | PBM binding z-score [4] | PBM binding z-score [5] | PBM binding z-score [6] | PBM binding z-score [7] | PBM binding z-score [8] | PBM binding z-score [9] | PBM binding z-score [10] |
| --- | --- | --- | --- | --- | --- | --- | --- | --- | --- | --- |
| TCTTGTAGATTAATAGAGGTTAAGAAAGTGCGCT | 1.31 | 4.17 | 2.85 | 2.28 | 0.623 | 2.07 | 0.283 | 2.2 | 3.11 | 2.59 |
| AGGATGAGGTTATTAAGATCAGGGAATTGCGGTC | 2.1 | 1.84 | 0.789 | 1.65 | 0.764 | 2.29 | 1.06 | 1.24 | 0.391 | 0.788 |
| TCTATTAGTTGATTAGAGCAACCGAAACAGCGGA | 0.47 | 0.476 | 0.0625 | 0.326 | 0.361 | 0.484 | -0.0852 | 1.56 | 3.21 | 2.38 |
| CTACCAACGTGAACAAGGTCGTTGATTACTATTC | 0.409 | 0.657 | 0.667 | 1.48 | 0.184 | 1.22 | 0.42 | 0.167 | -0.0638 | 0.0634 |
| CCTAGTTGGACAGGAGGTCACACACCGGATATGA | 3.17 | 3.27 | 1.86 | 3.19 | 0.666 | 4.11 | 2.52 | 2.96 | 0.938 | 2.35 |
| AGAATGAGGTTATACATAGATCAGGGAAGAAAGT | 1.88 | 2.05 | 0.223 | 1.56 | 0.151 | 3.07 | 2.28 | 1.87 | 0.974 | 1.4 |
| GGAACCAGGGCATTCGAGTTGATAGCATGGCGAT | 1.3 | 0.74 | -0.0183 | 0.0646 | 0.153 | 1.69 | 0.973 | 0.862 | -0.134 | 0.0636 |
| CCTCCAAGGTCAAAGGTCAGTGAAGAGATGACGG | 8.2 | 6.83 | 3.53 | 6.63 | 1.95 | 7.19 | 10.5 | 8.79 | 8.47 | 9.3 |
| AGAATGAGGTTACCAAAGATCAAGGAAACGCTTG | 2.13 | 7.01 | 0.25 | 4.24 | -0.325 | 3.7 | 2.89 | 3.09 | 1.08 | 2.26 |
| GTACCAAGGTGATTAGGTCGTTGATGAGTAGGCG | 0.478 | 0.469 | 0.085 | 0.0701 | -0.428 | 0.886 | 0.547 | 0.741 | -0.00723 | 0.0201 |
| CTACCAAGGTGAACAAGGTCGTAGATTACTATTC | 1.44 | 1.27 | -0.0649 | 1.62 | -0.766 | 2.66 | 1.19 | 1.36 | 0.159 | 0.588 |
| CCAGACAGGTGAGAAGGTAACTCCGCCTCGATTA | -0.167 | -0.237 | 0.189 | -0.163 | -0.188 | 0.436 | 0.351 | 0.504 | -0.516 | 0.193 |
| CAAACTAGGTGAAGGTCAAAGTCGGTTTGTGCCA | 4.11 | 4.11 | 2.31 | 3.48 | 0.412 | 5.38 | 7.65 | 6.92 | 5.05 | 6.44 |
| CCAACTGGGCCAAGGTCATTGATCAGTCAAAGCA | 2.96 | 2.9 | 0.591 | 2.91 | -0.522 | 4.3 | 4.16 | 4.06 | 1.82 | 3.3 |
| ATATGTAGGTTAAATCCGGGTCATTCAGGCTATG | 2.83 | 5.17 | 3.32 | 3.47 | 1.09 | 4.96 | 5.84 | 5.44 | 2.91 | 4.84 |
| AGTCAAAGTTCAGGACGAGGGAACGTAAAGCACG | 3.73 | 3.68 | 0.988 | 1.57 | 0.379 | 3.05 | 4.52 | 4.88 | 1.99 | 3.87 |
| TCGAGTAGGTTAGGTGCATTCAGAATGGCGTCGA | -0.264 | -0.0402 | -0.55 | 0.172 | -1.05 | 0.236 | -0.209 | 0.709 | 0.736 | 0.505 |
| CATACTAGGTCACGAAAGGTCAAAGTCGAATGAC | 7.5 | 8.25 | 8.77 | 7.29 | 3.6 | 6.39 | 9.53 | 7.93 | 6.31 | 8.01 |
| AGTCAAAGTTCACTGGGTAACGTAAGATTCAGCT | 5.3 | 5.02 | 3.18 | 2.98 | 0.65 | 4.78 | 7.5 | 6.72 | 3.78 | 6.4 |
| AGAATGAGGTTAAGATCAGGGAGACAGAATACAT | 2.07 | 1.66 | 0.293 | 1.69 | -0.0325 | 3.31 | 2.15 | 2.29 | 0.947 | 1.62 |
| TCTTGTAGATCAACAGGAGGTTAAGAATGATCGA | 0.541 | 0.729 | 0.072 | 0.703 | -0.4 | 1.41 | 0.296 | 1.52 | 2.59 | 2.06 |
| ATATGTAGGTTAGCTGGGGTCATTCGGACTAGGC | 4.85 | 5.8 | 3.75 | 4.73 | 1.58 | 5.11 | 5.79 | 5.43 | 3 | 4.4 |
| GCTGCTAGGTCAACTGGTGGTCAGCTAAAGCTCG | 4.15 | 3.04 | -0.00351 | 1.99 | -0.442 | 3.55 | 2.75 | 3.48 | 0.603 | 2.25 |

— the supplement of paper PMC6555819
